DAT uptake mod: changed hDAT dopamine uptake under cocaine IC80, either direction, primary screen, cocaine antagonist project, cell-based, LLC-PK1 hDAT, [14C]-dopamine uptake, MLSMR. AID 449768, 2010. 110,000 tested, 1.3% active. LLC-PK1 hDAT cells, [14C]-dopamine uptake with cocaine IC80; actives deviate in either direction. B-score at 10 µM. Sodium-dependent dopamine transporter (Homo sapiens), Q01959;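 active = Z score or B-score, a plate-position-corrected score, falls beyond the plate's 99.7% confidence bounds, in either direction; inactive = both scores lie inside the 99.7% bounds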;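 note: scored against the spread of the other compound wells on the same plate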
D1 mod: D1 CRE-luciferase signal change, two-sided – cell-based, HEK293 D1, dopamine EC30, D1 allosteric modulator project, primary screen. dopamine EC30 potentiation; actives deviate in either direction. 58,000 tested, 5.9% active. B-score at 10 µM. D(1A) dopamine receptor (Homo sapiens), P21728;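 active = luminescence count or its row- and column-corrected plate score outside the 99.7% band of the plate's sample wells, on either side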
BAP1 inh: inhibitors of BAP1 deubiquitinase, primary screen, biochemical, Ub-AMC fluorescence, kinetic | recombinant BAP1, Ub-AMC hydrolysis fluorescence kinetic; stronger effect = lower value | calls only at 20 µM | 72,000 tested, 0.48% active | AID 436, 2006;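 active = activity remaining at or below 50% of control, provided the compound also passes the data quality filters; inactive = the rest, including low values that fail the filters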;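 note: 100% = DMSO wells rate and 0% = substrate alone blank rate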
Target sequence (Q92560 whole entry, looked up): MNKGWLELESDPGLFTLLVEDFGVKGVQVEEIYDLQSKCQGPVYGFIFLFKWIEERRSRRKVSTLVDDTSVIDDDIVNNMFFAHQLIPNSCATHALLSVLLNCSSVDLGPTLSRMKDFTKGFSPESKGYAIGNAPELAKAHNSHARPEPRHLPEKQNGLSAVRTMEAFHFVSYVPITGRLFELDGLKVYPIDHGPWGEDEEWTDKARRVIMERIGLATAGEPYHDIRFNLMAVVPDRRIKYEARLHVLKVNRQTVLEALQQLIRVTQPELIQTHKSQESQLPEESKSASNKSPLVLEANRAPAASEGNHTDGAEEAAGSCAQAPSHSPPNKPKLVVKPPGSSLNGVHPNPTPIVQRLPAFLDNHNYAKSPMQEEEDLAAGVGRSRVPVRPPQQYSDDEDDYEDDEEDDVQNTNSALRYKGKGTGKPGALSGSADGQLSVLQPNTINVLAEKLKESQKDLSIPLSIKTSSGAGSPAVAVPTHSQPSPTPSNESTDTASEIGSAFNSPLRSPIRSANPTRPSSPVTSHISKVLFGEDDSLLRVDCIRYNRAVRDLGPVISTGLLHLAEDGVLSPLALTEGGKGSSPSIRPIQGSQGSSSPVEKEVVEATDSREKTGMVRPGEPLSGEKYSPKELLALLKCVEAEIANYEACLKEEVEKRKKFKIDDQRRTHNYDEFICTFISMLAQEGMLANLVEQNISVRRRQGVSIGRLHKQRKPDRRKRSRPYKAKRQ
D1 PAM confirm: D1 receptor positive allosteric modulators, retest, confirmation, cell-based, HEK293 D1, CRE-luciferase, duplicate; 2,200 tested, 88% active; shares compounds with D1 mod; luminescence at 10 µM; dopamine EC30 potentiation; stronger effect = higher value;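 active = luminescence in either of two replicates above the same-plate mean plus 3 SD of the low-dose dopamine control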
D1 no dopamine: D1 receptor agonism without dopamine, confirmation, mechanism study for D1 allosteric modulator project, cell-based, HEK293 D1, CRE-luciferase, secondary assay 1; shares compounds with D1 mod; luminescence, no dopamine; stronger effect = higher value; luminescence at 10 µM; 1,900 tested, 0.8% active; in the data active = luminescence above about 3900
Isoprot counter: isoproterenol response counter-screen activity for D1 modulators; shares compounds with D1 mod; HEK293 D1 CRE-luciferase, isoproterenol EC30 counter-screen; stronger effect = higher value; 2,200 tested, 63% active; luminescence at 10 µM;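 active = luminescence in either replicate above plate mean of wells with a partly effective reference agonist dose plus 3 SD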;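 note: isoproterenol raises cAMP through native beta-adrenoceptor Gs so signal bypasses D1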
Starred values were filed as active, the others as inactive; i = inactive; x = no result given. The sample as a whole holds a higher share of hits than the screen did.

SMILES | DAT uptake mod | D1 mod | BAP1 inh | D1 PAM confirm | D1 no dopamine | Isoprot counter
CCOc1ccc(C(=O)OCc2nnc(-c3cccs3)o2)cc1OC | 0.56 | 15* | i | 16352* | 1560 | 6848*
CCC(C(=O)NC1CCCC1)N(C(=O)Cn1nnc(-c2ccc(OC)c(OC)c2)n1)C1CCCCC1 (centres undefined) | 1.7 | 6.8* | i | 9072* | 1456 | 3972*
CCOc1ccc(-c2noc(COC)n2)cc1OC | -0.15 | 3.4* | i | 8824* | 1732 | 3640
COc1cccc(C2CC(c3ccc(C)cc3)Nc3nc(N)nn32)c1 (centres undefined) | -0.39 | 0.64 | i | x | x | x
CCOc1ccc(C2=Nn3c(nnc3-c3ccc(OC)cc3)SC2)cc1 | 0.52 | 7.8* | i | 11104* | 1552 | 4836*
COc1cc(-c2nnc3sc(-c4cccs4)nn23)cc(OC)c1OC | -0.22 | 1 | i | x | x | x
COCCN(CCOC)Cc1cc(=O)oc2cc3c(cc12)CCC3 | 0.33 | 2.4* | i | 9280* | x | 2844*
Cc1cc(NC(=O)COc2cccc(C)c2C)no1 | 0.032 | 0.51 | i | x | x | x
Cc1cc(-c2nc3ccccc3o2)c2ccccc2n1 | 0.87 | 15* | i | 14660* | x | 3288*
CCOc1ccc(C(=O)Nc2cc(-c3nc4ccccc4[nH]3)ccc2C)cc1Cl | x | x | i | x | x | x
O=C(O)C1CC(=O)N(Cc2ccccc2)C1 (centres undefined) | -0.66 | -0.21 | i | x | x | x
Cc1ccc(Oc2ccccc2[N+](=O)[O-])cc1 | x | x | i | x | x | x
Cc1nc(N2CCC(C(N)=O)CC2)c2nnn(Cc3ccccc3)c2n1 | -0.12 | 3.2* | i | 6740* | 1504 | 2880
COc1ccc(-c2noc(CSc3nc(-c4ccccc4)cc(=O)[nH]3)n2)cc1OC | 0.14 | 7.6* | i | 7928* | x | 2680*
Cc1ccc(NC(=O)c2c(NC(=O)c3ccccc3)sc3c2CCC(C)C3)cc1 (centres undefined) | x | x | i | x | x | x
CC(C)C1N=C2c3ccccc3N=C(SCc3cc(=O)n4ccccc4n3)N2C1=O (centres undefined) | x | 0.92 | i | x | x | x
Cc1nnc(-c2ccccc2)nc1N1CCOCC1 | -0.95 | x | x | x | x | x
CCOC(=O)c1c(NC(=O)C(C)(C)C)sc(C(=O)Nc2ccccc2)c1C | x | x | i | x | x | x
CCS(=O)(=O)Nc1c(C)n(C)n(-c2ccccc2)c1=O | -0.42 | x | x | x | x | x
COc1cc(CCC(=O)OCn2nnc3ccccc3c2=O)cc(OC)c1OC | 0.24 | 0.14 | i | x | x | x
O=C(CCN1C(=O)COc2ccccc21)NCCN1CCc2ccccc2C1 | 0.74 | -1.3 | i | x | x | x
COc1ccc(C(=O)Oc2cccnc2)cc1OC | 0.033 | 8.6* | i | 20932* | 1664 | 3844*
O=C1c2ccccc2C(=O)c2cc(F)ccc21 | x | x | i | x | x | x
CCOCCOC(=O)C1=C(C)N(C)C(=O)NC1c1ccc(Cl)cc1 (centres undefined) | x | x | i | x | x | x
N#CC1=C(N)Oc2n[nH]c(-c3cccs3)c2C1C1CCCCC1 (centres undefined) | -0.22 | x | x | x | x | x
SMILES | DAT uptake mod | D1 mod | BAP1 inh | D1 PAM confirm | D1 no dopamine | Isoprot counter
O=C(Cc1ccccc1)NCC1CCCO1 (centres undefined) | -0.0019 | x | x | x | x | x
c1ccc(CCn2c(SCCN3CCOCC3)nc3ccccc32)cc1 | x | x | i | x | x | x
CC(C)COC(=O)c1ccc2c(c1)C(=O)N(c1ccc(Oc3ccccc3)cc1)C2=O | x | x | i | x | x | x
CCCCOc1ccc(CC(=O)NO)cc1 | 0.42 | 33* | i | 18936* | x | 3532*
O=C1CC(c2ccc(Cl)cc2)CC2=C1C(c1ccc(C(F)(F)F)cc1)Nc1ccccc1N2 (centres undefined) | x | x | i | x | x | x
Cc1ccc(Oc2cccc(N3C(=O)c4cccc([N+](=O)[O-])c4C3=O)c2)cc1C | x | x | i | x | x | x
Cc1ccc(N2C(=O)c3cc4cccc(Br)c4cc3C2=O)cc1 | x | x | i | x | x | x
CC12c3ccccc3C(c3ccccc31)C1C(=O)N(c3ccc(C#N)cc3)C(=O)C12 (centres undefined) | x | x | i | x | x | x
c1ccc(CSc2nncn2-c2ccccn2)cc1 | -0.00076 | 7.9* | i | 12884* | 1752 | 3328*
Clc1ccc(-n2nnnc2-c2ccccc2)cc1Cl | 0.067 | 13* | i | 19112* | 1808 | 3948*
Cc1ccc(C(C)C)c(OCC(O)CNC(C)(C)C)c1 (centres undefined) | x | x | i | x | x | x
O=C1C(=O)N(Cc2cccnc2)C(c2ccc(Br)cc2)/C1=C(\O)c1ccccc1 (centres undefined) | x | x | i | x | x | x
CCNc1nc(NC(C)C)nc(N(C#N)CCOc2ccccc2)n1 | -0.36 | x | x | x | x | x
Cc1n[nH]c(C)c1CCc1nc2c3ccccc3nc(SCC(=O)Nc3ccccc3F)n2n1 | 0.028 | x | x | x | x | x
O=c1[nH]c(SCCOc2ccccc2)nc2ccccc12 | -0.77 | 5.3* | i | 7564* | x | 3064*
Cc1nc(=O)c(-c2ccccc2)c(C)n1-c1ccc(O)cc1 | 0.61 | x | x | x | x | x
CC(=O)Nc1nnc(-c2ccc3c(c2)CCCC3)o1 | 0.44 | -3 | i | x | x | x
CC[C@H](C)C(C(=O)N1CCN(C(=O)OC(C)(C)C)CC1)n1cc(C(CC(C)C)NC(=O)OC(C)(C)C)nn1 (some centres undefined) | -0.38 | x | x | x | x | x
Cc1nc2ccccc2c2oc(C(=O)NCCN3CCN(C)CC3)cc12 | 0.0018 | 2.6* | i | 5656 | 1600 | 3144
O=C(COc1ccccc1)NCCCN1CCOCC1 | x | x | i | x | x | x
COc1ccc(Br)cc1C1NC(=O)c2c(sc3c2CCN(C)C3)N1 (centres undefined) | x | -0.055 | i | x | x | x
CN1CCN(Cc2c(O)ccc3c(=O)c(-c4ccc(Cl)cc4)coc23)CC1 | x | x | i | x | x | x
COC(=O)CSc1nnc(-c2cccs2)n1-c1ccc(Cl)cc1 | 0.73 | 2.8* | i | 9056* | x | 2668*
CCOc1ccc2nc(SCC(=O)Nc3ccc4c(c3)C(=O)c3ccccc3C4=O)sc2c1 | x | x | i | x | x | x
c1ccc(C2=Nn3c(nnc3-c3cccnc3)SC2)cc1 | -0.95 | 4.9* | i | 11260* | 1752 | 3264
CCn1nc(NC(=O)c2ccncc2)c2cc3ccccc3nc21 | 0.99 | 11* | i | 15352* | 1464 | 4132*
COc1ccc(NS(=O)(=O)c2ccc(N=Cc3ccc([N+](=O)[O-])cc3)cc2)nn1 | x | x | i | x | x | x
Cc1ccccc1OCCCN1CCCC1 | -0.35 | -0.96 | i | x | x | x
COc1ccc(C(=O)CSc2nc(SC)ns2)cc1OC | -0.48 | 8.4* | i | 17700* | 1872 | 4392*
